From ChEMBL document CHEMBL3988442, “University of Dundee, Small-Polar-MMV Screening Library” (2021)
For some of these results: Measured potencies and affinities stand elsewhere.

Key:
Set-up in all cases: scale not given: direction of the effect not stated beside the values
[1] = target: Protein translocase subunit SecA (Escherichia coli (strain K12)) (UniProt P10408); assay: Assay to Identify E. coli SecA ATPase Inhibitors; format: functional; conditions: 30 µM
[2] = target: T1, Ubiquitin-activating enzyme e1, putative (Leishmania donovani (strain BPK282A1)) (UniProt E9BSI1); assay: Leishmania donovani Ubiquitin Activating Enzyme (LdE1); format: functional; conditions: 30 µM
T1 sequence (whole entry): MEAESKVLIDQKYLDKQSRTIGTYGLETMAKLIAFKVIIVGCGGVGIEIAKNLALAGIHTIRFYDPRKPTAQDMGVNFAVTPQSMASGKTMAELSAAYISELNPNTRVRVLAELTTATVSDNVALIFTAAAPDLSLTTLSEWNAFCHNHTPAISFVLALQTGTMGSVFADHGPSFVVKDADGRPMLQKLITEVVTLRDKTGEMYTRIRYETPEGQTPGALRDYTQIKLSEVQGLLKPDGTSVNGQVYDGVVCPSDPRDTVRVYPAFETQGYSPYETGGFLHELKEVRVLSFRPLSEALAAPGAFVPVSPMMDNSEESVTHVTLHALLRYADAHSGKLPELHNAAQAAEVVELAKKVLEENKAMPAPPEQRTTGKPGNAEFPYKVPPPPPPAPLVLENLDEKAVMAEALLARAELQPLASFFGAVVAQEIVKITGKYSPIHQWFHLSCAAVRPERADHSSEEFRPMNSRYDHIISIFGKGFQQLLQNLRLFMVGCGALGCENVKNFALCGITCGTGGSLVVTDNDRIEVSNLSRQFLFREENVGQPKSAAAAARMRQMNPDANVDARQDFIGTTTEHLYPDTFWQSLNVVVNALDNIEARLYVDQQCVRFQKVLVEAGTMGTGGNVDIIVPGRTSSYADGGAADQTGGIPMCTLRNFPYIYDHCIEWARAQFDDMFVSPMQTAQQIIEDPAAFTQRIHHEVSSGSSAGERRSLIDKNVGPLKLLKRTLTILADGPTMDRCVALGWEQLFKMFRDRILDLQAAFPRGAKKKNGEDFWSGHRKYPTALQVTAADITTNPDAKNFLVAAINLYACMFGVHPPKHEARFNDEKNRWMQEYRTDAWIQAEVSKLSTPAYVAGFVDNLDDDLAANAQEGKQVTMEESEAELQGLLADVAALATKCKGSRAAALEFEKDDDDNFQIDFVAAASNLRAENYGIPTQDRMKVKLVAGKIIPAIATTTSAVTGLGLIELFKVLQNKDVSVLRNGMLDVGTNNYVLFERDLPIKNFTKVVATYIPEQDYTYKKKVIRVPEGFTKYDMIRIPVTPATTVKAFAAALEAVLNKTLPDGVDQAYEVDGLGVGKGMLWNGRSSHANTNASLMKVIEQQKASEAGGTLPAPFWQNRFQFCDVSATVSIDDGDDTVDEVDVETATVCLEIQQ

[3] = target: Sialic acid-binding Ig-like lectin 9 (Homo sapiens) (UniProt Q9Y336); assay: Hs-Siglec9 ALPHAscreen SOP 20170721; conditions: 10 µM
Sequence of Sialic acid-binding Ig-like lectin 9 (Homo sapiens) (Q9Y336 whole entry): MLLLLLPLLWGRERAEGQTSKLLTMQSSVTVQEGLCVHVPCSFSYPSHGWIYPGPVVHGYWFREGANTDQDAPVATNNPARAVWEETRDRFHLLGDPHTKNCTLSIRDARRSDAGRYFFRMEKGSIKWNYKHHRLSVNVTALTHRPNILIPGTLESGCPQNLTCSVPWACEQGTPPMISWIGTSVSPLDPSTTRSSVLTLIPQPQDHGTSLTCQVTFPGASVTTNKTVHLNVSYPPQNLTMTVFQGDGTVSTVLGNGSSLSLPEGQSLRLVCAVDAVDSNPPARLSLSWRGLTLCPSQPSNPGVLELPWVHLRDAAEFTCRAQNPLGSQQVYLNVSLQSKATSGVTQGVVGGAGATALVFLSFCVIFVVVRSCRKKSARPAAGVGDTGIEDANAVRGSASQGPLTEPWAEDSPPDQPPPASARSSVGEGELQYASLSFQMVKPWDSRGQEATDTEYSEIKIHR

Trypanosoma cruzi = assay: Trypanosoma cruzi phosphomannomutase and mannose-1-phosphate guanylyltransferase assay; format: functional; conditions: 10 µM
[4] = target: T2, Arginase-2, mitochondrial (Homo sapiens) (UniProt P78540); assay: in vitro enzyme assay to detect the production of urea directly proportional to the activity of Arginase II; format: functional; conditions: 33.3 µM; further: in the data most compounds retested in dose-response had high values
T2 sequence (whole entry): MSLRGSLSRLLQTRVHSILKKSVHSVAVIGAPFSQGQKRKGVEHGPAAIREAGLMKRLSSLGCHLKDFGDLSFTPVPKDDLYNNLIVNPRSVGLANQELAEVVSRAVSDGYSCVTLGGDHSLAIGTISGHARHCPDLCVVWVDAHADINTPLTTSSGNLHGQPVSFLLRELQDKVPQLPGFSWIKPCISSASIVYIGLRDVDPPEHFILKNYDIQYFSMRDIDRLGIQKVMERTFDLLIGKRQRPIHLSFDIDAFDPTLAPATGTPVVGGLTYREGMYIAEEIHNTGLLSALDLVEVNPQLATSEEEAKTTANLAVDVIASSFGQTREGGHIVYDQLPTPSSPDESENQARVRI

[5] = target: T3, Proteasome subunit beta (Trypanosoma cruzi) (UniProt O96673); assay: Trypanosoma cruzi proteasome chymotrypsin-like activity (TcProtChymo) assay.; further: in the data most compounds retested in dose-response had high values; format: functional; conditions: 9.37 µM
T3 sequence (whole entry): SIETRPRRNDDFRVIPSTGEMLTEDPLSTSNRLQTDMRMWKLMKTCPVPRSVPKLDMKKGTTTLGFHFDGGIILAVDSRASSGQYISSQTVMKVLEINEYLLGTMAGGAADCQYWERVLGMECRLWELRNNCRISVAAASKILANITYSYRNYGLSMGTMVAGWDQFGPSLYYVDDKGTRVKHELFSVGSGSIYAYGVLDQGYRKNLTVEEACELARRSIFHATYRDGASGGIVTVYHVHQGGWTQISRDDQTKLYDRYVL

Homo sapiens = organism: Homo sapiens; assay: To identify inhibition of the IFN signalling (Jak-Stat) pathway via expression of an eGFP reporter gene under the control of an IFN-stimulated response element (ISRE) containing MxA promoter.; format: functional; conditions: 30 µM
[6] = target: T4, Tyrosyl-tRNA synthetase, putative (Trypanosoma cruzi (strain CL Brener)) (UniProt Q4DSP6); assay: Trypanosoma cruzi tyrosyl tRNA synthetase (TcYRS) _High Tyrosine SOP; format: functional; conditions: 30 µM; further: in the data most compounds retested in dose-response had high values
T4 sequence (whole entry): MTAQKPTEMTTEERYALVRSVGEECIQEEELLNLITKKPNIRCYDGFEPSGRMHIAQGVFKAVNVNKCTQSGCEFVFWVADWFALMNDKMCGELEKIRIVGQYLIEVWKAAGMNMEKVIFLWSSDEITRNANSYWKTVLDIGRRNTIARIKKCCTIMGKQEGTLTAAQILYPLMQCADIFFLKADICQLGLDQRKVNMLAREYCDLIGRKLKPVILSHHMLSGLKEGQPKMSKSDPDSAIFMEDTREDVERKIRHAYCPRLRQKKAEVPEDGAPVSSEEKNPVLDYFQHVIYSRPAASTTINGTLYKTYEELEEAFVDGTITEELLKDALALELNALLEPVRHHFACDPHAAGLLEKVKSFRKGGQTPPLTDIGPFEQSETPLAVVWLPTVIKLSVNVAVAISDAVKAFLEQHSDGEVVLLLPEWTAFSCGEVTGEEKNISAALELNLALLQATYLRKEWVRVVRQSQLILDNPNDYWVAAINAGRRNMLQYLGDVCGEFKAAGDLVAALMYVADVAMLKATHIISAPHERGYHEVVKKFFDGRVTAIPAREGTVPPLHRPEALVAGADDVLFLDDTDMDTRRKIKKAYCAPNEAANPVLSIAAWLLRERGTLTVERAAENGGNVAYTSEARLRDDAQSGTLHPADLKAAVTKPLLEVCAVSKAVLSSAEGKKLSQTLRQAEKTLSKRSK

[7] = target: T4, Tyrosyl-tRNA synthetase, putative (Trypanosoma cruzi (strain CL Brener)); assay: Trypanosoma cruzi tyrosyl tRNA synthetase (TcYRS) SOP; format: functional; conditions: 30 µM
[8] = target: Chromo domain-containing protein 1 (Saccharomyces cerevisiae (strain ATCC 204508 / S288c) (Baker's yeast)) (UniProt P32657); assay: ScCHD-1 Enzyme Inhibition Assay; format: functional; conditions: 30 µM; further: in the data most compounds retested in dose-response had high values
Sequence of Chromo domain-containing protein 1 (Saccharomyces cerevisiae (strain ATCC 204508 / S288c) (Baker's yeast)) (P32657 whole entry, the tested form may be a part): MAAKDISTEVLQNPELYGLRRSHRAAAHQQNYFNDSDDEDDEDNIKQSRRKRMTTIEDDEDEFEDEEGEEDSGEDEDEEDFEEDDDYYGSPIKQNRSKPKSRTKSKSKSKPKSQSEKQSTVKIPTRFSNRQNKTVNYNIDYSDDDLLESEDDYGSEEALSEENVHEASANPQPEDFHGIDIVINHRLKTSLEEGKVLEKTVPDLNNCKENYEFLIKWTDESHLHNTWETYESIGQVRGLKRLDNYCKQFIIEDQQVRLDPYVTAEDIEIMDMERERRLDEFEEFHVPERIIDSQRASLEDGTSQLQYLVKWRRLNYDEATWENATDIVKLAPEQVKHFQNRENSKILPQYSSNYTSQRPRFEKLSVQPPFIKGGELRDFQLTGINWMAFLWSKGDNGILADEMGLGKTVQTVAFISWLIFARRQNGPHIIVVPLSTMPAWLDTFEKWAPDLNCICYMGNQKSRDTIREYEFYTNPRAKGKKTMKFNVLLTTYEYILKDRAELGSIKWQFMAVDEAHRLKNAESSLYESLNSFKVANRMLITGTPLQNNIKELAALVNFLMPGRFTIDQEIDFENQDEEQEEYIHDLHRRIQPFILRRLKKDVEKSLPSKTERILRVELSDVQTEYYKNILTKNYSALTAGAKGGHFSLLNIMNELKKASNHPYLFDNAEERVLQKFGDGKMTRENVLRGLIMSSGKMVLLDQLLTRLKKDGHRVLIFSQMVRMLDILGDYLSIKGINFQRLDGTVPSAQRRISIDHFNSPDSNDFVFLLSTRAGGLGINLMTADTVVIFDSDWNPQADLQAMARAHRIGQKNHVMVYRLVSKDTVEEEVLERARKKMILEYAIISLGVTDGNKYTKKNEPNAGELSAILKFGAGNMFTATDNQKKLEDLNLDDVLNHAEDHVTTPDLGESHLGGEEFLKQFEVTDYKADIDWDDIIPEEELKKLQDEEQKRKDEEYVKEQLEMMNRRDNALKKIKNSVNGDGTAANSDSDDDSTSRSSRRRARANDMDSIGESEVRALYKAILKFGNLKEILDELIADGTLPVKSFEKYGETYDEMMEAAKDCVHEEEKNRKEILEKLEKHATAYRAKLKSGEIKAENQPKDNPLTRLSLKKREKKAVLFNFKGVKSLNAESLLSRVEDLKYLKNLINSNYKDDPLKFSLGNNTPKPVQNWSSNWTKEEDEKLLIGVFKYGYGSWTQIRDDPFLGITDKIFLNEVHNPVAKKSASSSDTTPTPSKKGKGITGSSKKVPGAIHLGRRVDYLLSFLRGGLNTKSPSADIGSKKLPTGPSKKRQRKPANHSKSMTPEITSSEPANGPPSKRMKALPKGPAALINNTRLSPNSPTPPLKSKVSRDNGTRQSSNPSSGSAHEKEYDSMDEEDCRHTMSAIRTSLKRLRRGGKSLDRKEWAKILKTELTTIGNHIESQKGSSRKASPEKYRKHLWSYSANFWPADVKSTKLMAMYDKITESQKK

Sequence of Protein translocase subunit SecA (Escherichia coli (strain K12)) (P10408 whole entry): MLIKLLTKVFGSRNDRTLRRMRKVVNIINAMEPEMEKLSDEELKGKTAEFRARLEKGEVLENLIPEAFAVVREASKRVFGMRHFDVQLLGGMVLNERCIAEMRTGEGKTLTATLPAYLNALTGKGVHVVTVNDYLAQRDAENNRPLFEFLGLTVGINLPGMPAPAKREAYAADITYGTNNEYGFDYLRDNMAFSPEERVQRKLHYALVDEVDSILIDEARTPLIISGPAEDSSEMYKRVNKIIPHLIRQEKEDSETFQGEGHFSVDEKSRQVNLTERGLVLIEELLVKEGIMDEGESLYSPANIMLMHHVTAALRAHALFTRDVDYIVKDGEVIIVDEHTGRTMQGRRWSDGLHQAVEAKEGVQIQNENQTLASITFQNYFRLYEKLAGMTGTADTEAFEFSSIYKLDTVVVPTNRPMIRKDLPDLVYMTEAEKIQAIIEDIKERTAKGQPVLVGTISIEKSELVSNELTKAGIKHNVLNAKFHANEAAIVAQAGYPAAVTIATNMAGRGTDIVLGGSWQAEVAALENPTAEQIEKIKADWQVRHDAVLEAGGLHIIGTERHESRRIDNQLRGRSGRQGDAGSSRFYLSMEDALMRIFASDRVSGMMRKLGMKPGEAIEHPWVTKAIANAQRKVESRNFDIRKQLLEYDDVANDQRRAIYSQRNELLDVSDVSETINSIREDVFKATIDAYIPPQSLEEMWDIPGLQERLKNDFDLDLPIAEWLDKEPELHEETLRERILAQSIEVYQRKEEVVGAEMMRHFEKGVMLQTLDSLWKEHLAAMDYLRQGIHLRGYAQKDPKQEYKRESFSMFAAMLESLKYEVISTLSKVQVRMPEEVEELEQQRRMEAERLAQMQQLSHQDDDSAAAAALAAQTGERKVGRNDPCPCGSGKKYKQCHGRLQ

Structure (SMILES) | Percent Effect [1] [%] | Percent Effect [2] [%] | Percent Effect [3] [%] | Percent Effect (Trypanosoma cruzi) [%] | Percent Effect [4] [%] | Percent Effect [5] [%] | Percent Effect (Homo sapiens) [%] | Percent Effect [6] [%] | Percent Effect [7] [%] | Percent Effect [8] [%]
CN(C)c1ccccc1C(=O)N1C[C@@H](CN2CCOCC2)[C@@H](CO)C1 | -7.18 | 5.41 | 5.57 | 6.69 | -0.35 | 18.3 | 22.3 | 7.98 | 19.5 | -2.44
CN(C)S(=O)(=O)N1CCN(c2ccnc(N3CCCC3)n2)CC1 | -3.6 | -2.7 | -0.53 | 3.01 | -1.75 | 8.39 | -13.3 | 3.72 | 4.88 | -0.866
COC1CC2(CCN(Cc3ccc4c(c3)OCO4)CC2)C1 | -2.7 | 24.7 | -4 | -2.63 | 1.83 | 10 | -11.4 | 6.76 | 12.5 | -8.26
COc1cc(C)c(S(=O)(=O)NCc2cccnc2N(C)C)c(C)c1 | 0.224 | 23.4 | -2.16 | 0 | -5.53 | 19.8 | 52.1 | 4.9 | 28.2 | -10.7
